Potency and outcome data for seven compounds are collected here from PubChem BioAssay (NCATS).

Inconclusive results are not listed. Calls of active or inactive are those of the source. Unless noted, the call rests on the fitted dose curve; in most records, active means well fitted curve in the direction sought with a large enough effect; inconclusive means small, poorly fitted or top-dose-only effect, or another doubt; inactive means no such curve, though single readings can be large; an effect the other way counts as inactive or inconclusive.

Assay [1] in a line: Counterscreen for APE1 Inhibitors: Fluorescent Dye Displacement Validation Assay (AID 1707). The gist of the method: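 ThO 250 nM + dsDNA 50 nM (THF abasic site, 5'-TAMRA), Tris-HCl pH7.5/50mM NaCl/2 mM MgCl2/0.01% Tween-20; compounds pin-transferred; ex 480/em 540 nm endpoint. Neutral = no compound; no-DNA ThO wells = negative control.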
Assay [2] addresses Endonuclease 4 (Escherichia coli (strain K12)) (UniProt P0A6C1). Briefly: Counterscreen for APE1 Inhibitors: qHTS Validation Assay for Inhibitors of Endonuclease IV (AID 1708). Further: potency means the concentration at half of the fitted maximal effect. The method in brief: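 E. coli EndoIV at 2 nM final, preincubated 15 min at room temperature with compound, then 50 nM TAMRA/BHQ-2 THF abasic-site duplex added. Buffer: 50 mM Tris-HCl pH 7.5, 50 mM NaCl, 2 mM MgCl2, 1 mM DTT, 0.01% Tween-20. Kinetic fluorescence increase, third minus first read.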
(Counterscreens check selectivity or assay interference.)

Assay [3] can be described thus: qHTS for differential inhibitors of proliferation of Plasmodium falciparum line 7G8 (AID 1815;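 further: parasite growth measured after three days of incubation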; further: potency means the concentration at half of the fitted maximal effect). (qHTS replaces the single test concentration by a dilution series.)
Assay [4] can be described thus: qHTS for differential inhibitors of proliferation of Plasmodium falciparum line GB4 (AID 1816).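 Further: parasite growth measured after 72 h incubation.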 Further: potency means the concentration at half of the fitted maximal effect. As to conditions: Potency: Plasmodium falciparum GB4 proliferation inhibition.
The nature of assay [5]: qHTS for differential inhibitors of proliferation of Plasmodium falciparum line 3D7 (AID 1876). Further: potency means the concentration at half of the fitted maximal effect.
Assay [6] can be described thus: qHTS for differential inhibitors of proliferation of Plasmodium falciparum line D10 (AID 1877).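 Further: parasites grown with compound for 72 h before DNA staining.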 Further: potency means the concentration at half of the fitted maximal effect.
A short description of assay [7]: qHTS for differential inhibitors of proliferation of Plasmodium falciparum line Dd2 (AID 1882). Further: nearly all actives have a fitted effect of over 65% in size. Further: potency means the concentration at half of the fitted maximal effect. As to conditions: Potency: Plasmodium falciparum Dd2 proliferation inhibition. The method in brief:
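Dd2-infected erythrocytes (0.3% parasitemia, 2.5% hematocrit final) incubated with compound 72 h at 37 C, 5% CO2; lysed with saponin/Triton buffer containing SYBR Green I, incubated overnight in the dark, then read by fluorescence (485/535 nm). Normalized to 0.29 uM artemisinin and DMSO.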

Assay [8] is described as follows: qHTS for differential inhibitors of proliferation of Plasmodium falciparum line W2 (AID 1883).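 Further: parasites grown with compound for 72 h before lysis and staining.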 Further: potency means the concentration at half of the fitted maximal effect. As to conditions: Potency: Plasmodium falciparum W2 proliferation inhibition.
Assay [9] is described as follows: qHTS for differential inhibitors of proliferation of Plasmodium falciparum line HB3 (AID 1886).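 Further: parasites grown with compound for 72 h before SYBR Green readout.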 Further: potency means the concentration at half of the fitted maximal effect. Conditions: Potency: Plasmodium falciparum HB3 proliferation inhibition.
Assay [10] has as its target Ferritin light chain (Equus caballus) (UniProt P02791). The assay can be described thus: qHTS Validation Assay for Identification of Novel General Anesthetics (AID 2323). Further: series mostly up to about 77 µM. The method in brief:
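Competitive displacement of profluorescent 1-aminoanthracene (1-AMA, 50% saturated solution in PBS) from 10 uM horse-spleen apoferritin. Compounds incubated 10 min at room temperature; fluorescence read at 380 nm excitation/535 nm emission, normalized to free 1-AMA and complex, fitted with four-parameter Hill equation.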

For assay [11], the target named is ATP-dependent DNA helicase Q1 (Homo sapiens) (UniProt P46063). Briefly: qHTS Validation Assay for Inhibitors of RecQ-Like Dna Helicase 1 (RECQ1) (AID 2353). The gist of the method: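 50 nM RECQ1T1 preincubated 15 min with compound in Tris pH 8.0 buffer with MgCl2, DTT, Tween-20 and 2.5 ug/ml poly(dI-dC); started with 200 nM TAMRA/BHQ-2 forked duplex and 2 mM ATP. Unwinding read as fluorescence (525/598 nm), two reads 2 h apart.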
Chain of ATP-dependent DNA helicase Q1 (Homo sapiens) (P46063 whole entry, looked up): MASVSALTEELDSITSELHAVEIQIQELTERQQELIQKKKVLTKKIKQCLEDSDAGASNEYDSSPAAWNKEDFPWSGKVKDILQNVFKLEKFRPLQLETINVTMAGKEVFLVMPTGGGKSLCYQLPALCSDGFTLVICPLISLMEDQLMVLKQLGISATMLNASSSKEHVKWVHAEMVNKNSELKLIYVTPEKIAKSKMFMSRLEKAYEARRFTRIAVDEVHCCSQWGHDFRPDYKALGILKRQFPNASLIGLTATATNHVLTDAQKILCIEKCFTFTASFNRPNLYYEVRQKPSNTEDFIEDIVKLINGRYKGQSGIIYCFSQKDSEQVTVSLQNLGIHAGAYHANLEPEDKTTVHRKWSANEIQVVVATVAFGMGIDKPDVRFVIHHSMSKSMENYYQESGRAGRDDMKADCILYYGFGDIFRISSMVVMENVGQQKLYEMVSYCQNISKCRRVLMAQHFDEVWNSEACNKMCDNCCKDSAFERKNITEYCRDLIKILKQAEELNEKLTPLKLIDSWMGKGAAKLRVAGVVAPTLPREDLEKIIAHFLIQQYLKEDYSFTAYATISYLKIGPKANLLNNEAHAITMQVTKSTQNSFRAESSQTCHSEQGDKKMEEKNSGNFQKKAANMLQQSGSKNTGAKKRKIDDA

Assay [12] in a line: Cytometric Cell-Based qHTS for Inhibitors of the mTORC1 Signaling Pathway in MEF (Tsc2-/-, p53-/-) Cells (AID 2660).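 Further: percent of cells above a phospho-rpS6 to PI ratio cutoff in each well; series mostly up to about 38 µM.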 The method in brief:
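Percent of cells positive for normalized phospho-S6 staining is reported, with the cutoff set from rapamycin (7.5 nM) versus DMSO wells. Tsc2-/-, p53-/- MEFs received compound for 24 hrs.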

Assay [13] in a line: High Content Imaging Cell-Based qHTS for Inhibitors of the mTORC1 Signaling Pathway in MEF (Tsc2-/-, p53-/-) Cells (AID 2666).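 Further: percent of cells scored positive for phospho-rpS6 Ser235/236 immunostaining by imaging.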 The gist of the method:
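Phospho-rpS6 (Ser235/236) immunofluorescence, normalized and scored as % positive cells using rapamycin and DMSO controls, was read in empty-vector Tsc2-/-, p53-/- MEFs after 24 h compound exposure at 37 C; propidium iodide counted cells.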

Assay [14] is described as follows: High Content Imaging Cell-Based qHTS for Inhibitors of the mTORC1 Signaling Pathway in MEF Cells (AID 2667). Further: potency means the concentration at half of the fitted maximal effect. The gist of the method:
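WT MEFs (Tsc2-/-, p53-/- re-expressing Tsc2), in DMEM + 10% FBS, were treated with compound for 24 h at 37 C. Cells were then fixed and stained for phospho-rpS6 Ser235/236 with propidium iodide as cell count. Values are % positive cells, with thresholds set against rapamycin-treated cells.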

Assay [15] in a line: Cytometry Cell-Based qHTS for Inhibitors of the mTORC1 Signaling Pathway in MEF cells (AID 2668).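 Further: Tsc2-/- p53-/- mouse embryonic fibroblasts stably re-expressing wild-type Tsc2; percent cells positive for phospho-rpS6 Ser235/236 relative to propidium iodide stain; series mostly up to about 38 µM.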 The method in brief: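 WT MEFs (Tsc2-/-, p53-/- stably re-expressing WT Tsc2) in DMEM + 10% FBS received compounds 24 hrs after plating, for 24 hrs at 37 degree Celsius. Fixed cells stained with Alexa-488 anti-phospho-rpS6 Ser235/236 and propidium iodide; laser-scanning cytometry read-out.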

Assay [16] in a line: Validation screen for inhibitors of Lassa infection (AID 463096; calls by dose curve; further: potency means the concentration at half of the fitted maximal effect).
Assay [17] is described as follows: Validation screen for small molecules that induce DNA re-replication in MCF 10A normal breast cells (AID 463097). Further: nearly all actives have a fitted effect of over 60% in size. Further: potency means the concentration at half of the fitted maximal effect. The method in brief:
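Readout: Hoechst nuclear fluorescence intensity, 405 ex / 500-530 em, by scanning plate imager; re-replication scored as increase in nuclei with elevated DNA content. Cells exposed to compound 48 hr, 37 C, 5% CO2 beforehand.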

Assay [18] deals with Ubiquitin carboxyl-terminal hydrolase 2 (Homo sapiens) (UniProt O75604). Briefly: qHTS Validation Assay for Inhibitors of Ubiquitin-specific Protease USP2a Using CHOP2 as the Reporter (AID 463106). The gist of the method: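 USP2 core (10 nM final) was preincubated with compound 30 min at RT in pH 8.0 Tris/CaCl2/beta-ME/CHAPS buffer. Ub-CHOP2 and reporter substrate (25 nM final each) were then added, with fluorescence (Ex 485/Em 531) read after 60 min. Data were normalized to NEM full inhibition and fitted to concentration-response curves.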
Chain of Ubiquitin carboxyl-terminal hydrolase 2 (Homo sapiens) (O75604 whole entry, looked up): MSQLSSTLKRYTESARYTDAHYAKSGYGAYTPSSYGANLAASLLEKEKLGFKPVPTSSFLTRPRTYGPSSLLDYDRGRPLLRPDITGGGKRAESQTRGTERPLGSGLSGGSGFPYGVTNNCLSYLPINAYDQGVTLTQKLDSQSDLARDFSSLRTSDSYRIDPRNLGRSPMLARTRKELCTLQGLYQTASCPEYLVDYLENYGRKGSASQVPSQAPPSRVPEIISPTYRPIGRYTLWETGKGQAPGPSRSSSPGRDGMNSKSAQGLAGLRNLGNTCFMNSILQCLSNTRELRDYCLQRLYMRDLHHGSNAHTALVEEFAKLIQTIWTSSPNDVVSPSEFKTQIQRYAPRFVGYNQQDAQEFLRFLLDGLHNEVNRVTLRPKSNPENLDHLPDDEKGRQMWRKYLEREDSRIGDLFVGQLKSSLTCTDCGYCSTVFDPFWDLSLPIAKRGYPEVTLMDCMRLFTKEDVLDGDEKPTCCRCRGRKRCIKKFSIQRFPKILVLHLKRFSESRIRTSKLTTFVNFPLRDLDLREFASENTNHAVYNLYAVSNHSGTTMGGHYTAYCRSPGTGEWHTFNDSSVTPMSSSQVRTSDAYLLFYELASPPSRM

Chain of Ferritin light chain (Equus caballus) (P02791 2-175 limits assumed): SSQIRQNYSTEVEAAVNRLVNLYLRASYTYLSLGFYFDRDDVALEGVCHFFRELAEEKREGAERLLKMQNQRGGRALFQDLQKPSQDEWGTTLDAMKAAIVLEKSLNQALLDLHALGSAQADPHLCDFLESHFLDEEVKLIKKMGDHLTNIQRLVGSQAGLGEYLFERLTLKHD

On to `O=C(O)CC[N+](=O)[O-]`, for which the Potency result in assay [1], in [2], in assay [3], in [4], in assay [5] and in assay [6] was “inactive” each time. The Potency entry in assay [7], in assay [8], in [9], in [12], in [13] and in [14] was “inactive” in each case. The Potency result in assay [15], in [16] and in assay [17] was “inactive” each time. Moreover, the compound was called inactive in assay [10] and in assay [11].
For the compound `O=C(O)[C@@H]1CCN1`, the Potency entry in assay [1], in [2], in assay [3], in assay [4], in [5] and in assay [6] was “inactive” in each case. Moreover, the Potency entry in assay [7], in [8], in [9], in [12], in assay [13] and in assay [14] was “inactive” each time. Moreover, the Potency entry in assay [15], in assay [16] and in assay [17] was “inactive” each time. The result in assay [10] and in assay [11] was inactive.
As to `Cn1cnc(CCN)c1`, the Potency result in assay [1], in assay [2], in assay [3], in [4], in [5] and in [6] was “inactive” throughout. Besides, the Potency entry in assay [7], in assay [8], in assay [9], in assay [12], in assay [13] and in [14] was “inactive” each time. Also, the Potency result in assay [16] and in assay [17] was “inactive” in each case. The call in assay [10] and in assay [11] was inactive.
With `Clc1ccc(C(c2ccc(Cl)cc2)n2cc[n+](CC(OCc3ccc(Cl)cc3Cl)c3ccc(Cl)cc3Cl)c2)cc1` (centres undefined), the Potency result in assay [1] is “inactive”. Besides, the Potency was 31.6 µM (active) in assay [2]; 7.94 µM (active) in [3]; 7.08 µM (active) in assay [4]; 3.55 µM (active) in assay [5]; 7.08 µM (active) in assay [6]; 3.98 µM (active) in [8]. The Potency in assay [9] is 4.47 µM (active); in assay [16], 11.2 µM (active); in assay [17], 11.2 µM (active).
Turning to `C[N+](C)(C)CC(=O)O`, the Potency entry in [1], in [2], in [3], in assay [4], in assay [5] and in assay [6] was “inactive” throughout. Besides, the Potency entry in assay [7], in assay [8], in assay [9], in assay [16] and in assay [17] was “inactive” in each case. Also, the call in assay [10] and in assay [11] was inactive.
For `NCc1cc(=O)[nH]o1`, the Potency result in assay [1], in [2], in assay [3], in assay [4], in [5] and in assay [6] was “inactive” in each case. Besides, the Potency entry in assay [7], in assay [8], in assay [9], in assay [12], in assay [13] and in assay [14] was “inactive” throughout. The Potency entry in [15], in [16], in assay [17] and in assay [18] was “inactive” each time. In addition, the outcome in [10] and in assay [11] was inactive.
Consider `CC[C@@]1(O)C(=O)OCc2c1cc1n(c2=O)Cc2cc3ccccc3nc2-1`, for which the Potency result in assay [1], in assay [2], in assay [12] and in assay [13] was “inactive” throughout. The Potency in [3] is 1.41 µM (active); in assay [4] it was 0.794 µM (active); in assay [5], 0.794 µM (active); in [6] it was 1.12 µM (active); in [7], 1 µM (active); in assay [8] it was 0.794 µM (active). Also, the figures for the Potency in assay [9] and in [14] were 0.794 µM (active) and 0.104 µM (active), respectively. Also, the compound was classed as inactive in assay [11].
